This is a sample that favours compounds with a hit; in the whole collection about 7.4% have one here.
SMN2 splice enh = enhancers of SMN2 splice variant expression; HEK293 SMN2-luciferase splicing reporter, luminescence, 30-36 h; Potency, µM (series often up to 46.1 µM), inactives show top-dose activity change, positive = activation, actives largely listed as activators; 210,000 compounds, 2.8% hits; AID 1458; note: % of control where 0% means no effect; nearly all actives have a fitted effect of over 55% in size
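qHTS luciferase splicing reporter: luminescence rises when SMN2 exon 7 is included in transfected HEK293 cells. Compound exposure lasted 30-36 h at 37C, with 4.5 mM final sodium butyrate as control, followed by a ONE-Glo read.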
p53 reactivator = restores transcriptional activity of mutant p53; H1299 p53-A138V BP100-luciferase reporter, luminescence, 24 h; Potency, µM (top dose mostly 92.2 µM), inactives show top-dose activity change, positive = activation, hits mostly activators; 320,000 compounds, 0.063% hits; note: % of control where 0% means no effect; nearly all actives have a fitted effect of over 45% in size
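p53-null H1299 cells stably carrying temperature-sensitive p53-A138V and a BP100-luciferase reporter were pinned with compounds (4-point, 1:5 series) and held 24 hrs at 37 deg C. Luminescence was read 10 min after detection reagent.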
NPC1 prom act = activators of NPC1 promoter | Huh7 NPC1 promoter luciferase reporter, 24 h | Potency, µM (doses to about 9.22 µM), for the others: at the top dose activation, usual class: activators | 320,000 compounds, 2.4% hits | AID 485313; note: % of control where 0% means no effect; nearly all actives have a fitted effect of over 60% in size
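Huh7 cells stably carrying NPC1 promoter–luciferase, plated in Opti-MEM with 10% FBS for 2 h, were exposed to compound in DMSO for 24 h at 37 °C; luciferase reagent was added for 10 min and luminescence read.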
Rab9 promoter act = activates the Rab9 promoter. Huh7 Rab9 promoter-luciferase reporter, luminescence, 24 h. Potency, µM (series often up to 9.22 µM), inactives show top-dose activation, negative = inhibition, hits mostly activators. 320,000 compounds, 2.8% hits; note: % of control where 0% means no effect; nearly all actives have a fitted effect of over 60% in size
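Huh7 reporter line, Rab9 promoter upstream of luciferase. Compound exposure 24 h at 37 °C in reduced-serum medium with 10% FBS. Read-out: luminescence.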
ELG1 genotox = inducers of genotoxicity in HEK293T ELG1-luciferase cells | HEK293T ELG1-luciferase reporter, luminescence, 16 h | Potency, µM (series often up to 46 µM), without a hit: at the top dose activity change, positive = activation, usual class: activators | 330,000 compounds, 1.3% hits | AID 504466; note: % of control where 0% means no effect; nearly all actives have a fitted effect of over 60% in size
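HEK293T cells expressing luciferase-tagged ELG1 were treated with compound or DMSO for 16 hr at 37°C. Luciferase activity was then read after 30 min with ONE-Glo at room temperature; rising signal flags genetic stress.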
FLuc counter = firefly luciferase modulation, counter-screen for miR-21 project; 360,000 compounds, 6.9% hits; purified FLuc, Km substrates, luminescence inhibition; P08659; AID 588342; Potency, µM (series often up to 57.5 µM), without a hit: at the highest dose activity change, negative = inhibition, actives largely listed as inhibitors;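 note: plate controls were vehicle for no effect and reference inhibitor for full effect; nearly all actives have a fitted effect of over 55% in size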
Target sequence (P08659 whole entry, looked up): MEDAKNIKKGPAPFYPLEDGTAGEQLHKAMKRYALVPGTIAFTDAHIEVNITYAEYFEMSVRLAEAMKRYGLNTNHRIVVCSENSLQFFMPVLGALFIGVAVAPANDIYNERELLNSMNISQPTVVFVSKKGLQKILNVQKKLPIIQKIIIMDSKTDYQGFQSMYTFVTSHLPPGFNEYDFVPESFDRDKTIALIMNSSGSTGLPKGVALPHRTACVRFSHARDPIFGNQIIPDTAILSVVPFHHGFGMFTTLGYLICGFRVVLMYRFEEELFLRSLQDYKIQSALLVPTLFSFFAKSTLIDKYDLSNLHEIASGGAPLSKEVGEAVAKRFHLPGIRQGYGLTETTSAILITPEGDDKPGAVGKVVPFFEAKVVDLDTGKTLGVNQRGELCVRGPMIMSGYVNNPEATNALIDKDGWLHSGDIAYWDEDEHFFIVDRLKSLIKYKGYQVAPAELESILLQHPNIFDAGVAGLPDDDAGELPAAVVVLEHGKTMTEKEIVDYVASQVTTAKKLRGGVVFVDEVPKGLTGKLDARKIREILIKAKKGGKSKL
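Biochemical qHTS of compounds, final roughly 60 µM downward over six points, against 10 nM purified firefly luciferase using Km concentrations of substrates (10 uM D-luciferin, 10 uM ATP) in Tris acetate pH 7.5 buffer; luminescence output.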
Active calls of the source: *. Calls come from the whole dose curve; as a rule, active = well fitted curve in the direction sought with a large enough effect; inconclusive = small, poorly fitted or top-dose-only effect, or another doubt; inactive = no such curve, though single readings can be large; an effect the other way counts as inactive or inconclusive. Potency is the fitted concentration of half-maximal effect.

`CCOC(=O)CSc1nc2c([nH]c3ccccc32)c(=O)n1-c1ccc(OC)cc1` gave FLuc counter 1%.
Cc1cc(/C=N\NC(=O)c2cccs2)c(C)n1-c1ccc2ncccc2c1 was read as SMN2 splice enh inconclusive, p53 reactivator 17%, NPC1 prom act 2.8µM*, Rab9 promoter act 1.8µM*, ELG1 genotox inconclusive and FLuc counter 1.3µM*.
For Cc1nc(C)c(-c2csc(Nc3ccc(O)cc3C)n2)s1 the results were NPC1 prom act -2%, Rab9 promoter act -2%, ELG1 genotox 6% and FLuc counter 3%.
O=C(NCCCc1nc2ccccc2n1Cc1ccccc1Cl)C1CCCCC1 was read as SMN2 splice enh -1% and FLuc counter 5%.
`Cc1ccc(C)c(C(=O)N2CCC(c3nc4c(nnn4Cc4ccccc4)c(=O)[nH]3)CC2)c1` gave SMN2 splice enh inconclusive and FLuc counter 2%.
`CCC(=O)N1CCCc2cc(S(=O)(=O)N3CCC(C(=O)Nc4ccc(F)c(F)c4)CC3)ccc21` gave FLuc counter -7%.
Screening O=C(O)c1cccc(Nc2c3ccccc3nc3ccccc23)c1 returned p53 reactivator -11%, NPC1 prom act 5%, Rab9 promoter act 15%, ELG1 genotox 5% and FLuc counter -18%.
Screening CCN(CC)S(=O)(=O)c1cccc(-c2nc3n(n2)Cc2ccccc2-3)c1 returned SMN2 splice enh -16%, p53 reactivator 20%, NPC1 prom act inconclusive, Rab9 promoter act inconclusive, ELG1 genotox 5% and FLuc counter 12µM*.
For CCOC(=O)c1noc2nc(C)n(CC(=O)Nc3ccc(Br)cc3C)c(=O)c12 the results were FLuc counter -6%.
Screening CCCC(=O)Nc1ccc2oc(-c3cncc(Br)c3)nc2c1 returned SMN2 splice enh 4.5µM*, p53 reactivator 15%, NPC1 prom act 1.6µM*, Rab9 promoter act 1.3µM*, ELG1 genotox 9.2µM* and FLuc counter inconclusive.
N#Cc1nc(-c2ccc(COc3ccccc3)o2)oc1NCc1cccnc1 was read as FLuc counter -16%.
Screening Cc1ccc2c(COC(=O)c3ccccc3F)cc(=O)oc2c1 returned p53 reactivator 12%, NPC1 prom act inconclusive, Rab9 promoter act inconclusive, ELG1 genotox 2.1µM* and FLuc counter 0.19µM*.
For COc1cccc(N2CCN(C(=O)c3ccc4nc(N5CCC(C)CC5)sc4c3)CC2)c1 the results were SMN2 splice enh -25%, p53 reactivator -11%, NPC1 prom act inconclusive, Rab9 promoter act inconclusive, ELG1 genotox inconclusive and FLuc counter 9.5µM*.
CCOC(=O)NC(=O)CSc1nc(-c2ccc(C)c(C)c2)cn1-c1ccccc1 was read as SMN2 splice enh -18%, p53 reactivator inconclusive, NPC1 prom act inconclusive, Rab9 promoter act 2.2µM*, ELG1 genotox inconclusive and FLuc counter 17µM*.
CC(C)c1ccc(OCC(=O)Nc2c(Cl)ccc3nsnc23)cc1 was read as SMN2 splice enh 31% and FLuc counter -20%.
COc1cccc(NC(=O)c2ccc(NC(=O)C(C)C)cc2)c1 was read as p53 reactivator 3%, NPC1 prom act inconclusive, Rab9 promoter act inconclusive, ELG1 genotox inconclusive and FLuc counter 11µM*.
For CC(=O)N1c2c(cc(Br)cc2S(=O)(=O)NCc2ccccc2Cl)CC1C (centres undefined) the results were SMN2 splice enh -3% and FLuc counter 7%.
For O=C(COc1ccc2ccccc2c1)Nc1ccccc1C(=O)O the results were p53 reactivator inconclusive, NPC1 prom act 18%, Rab9 promoter act 25%, ELG1 genotox 14% and FLuc counter 17µM*.
For CC(=O)c1ccc(NC(=O)Cn2ncc3c4ccccc4n(Cc4ccccc4)c3c2=O)cc1 the results were SMN2 splice enh -2% and FLuc counter -13%.
O=C(N/N=C/c1ccc(Cl)c([N+](=O)[O-])c1)c1ccc2nc[nH]c2c1 was read as SMN2 splice enh -6%, p53 reactivator 5%, NPC1 prom act -4%, Rab9 promoter act -6%, ELG1 genotox -1% and FLuc counter inconclusive.
For O=C(/C=C/c1ccco1)NCC(=O)N/N=C/c1ccccc1[N+](=O)[O-] the results were SMN2 splice enh -10%, p53 reactivator 0%, NPC1 prom act -1%, Rab9 promoter act 1%, ELG1 genotox 18% and FLuc counter 1%.
`Nc1c(-c2ccccc2)cnn1-c1cccc(C(F)(F)F)c1` gave SMN2 splice enh 3.5µM*, p53 reactivator 20%, NPC1 prom act inconclusive, Rab9 promoter act 3.2µM*, ELG1 genotox 14% and FLuc counter 17µM*.
For COc1cccc(NC(=O)Nc2ccc(Br)cn2)c1 the results were p53 reactivator 7%, NPC1 prom act inconclusive, Rab9 promoter act 3.2µM*, ELG1 genotox inconclusive and FLuc counter inconclusive.
`CCCSc1nnc(NC(=O)Nc2ccc(C)cc2)s1` gave p53 reactivator 2%, NPC1 prom act 2%, Rab9 promoter act -2%, ELG1 genotox -3% and FLuc counter 0%.
`CC(=O)N(C)c1nc(-c2ccc(Cl)cc2)cs1` gave SMN2 splice enh -7%, p53 reactivator 5%, NPC1 prom act inconclusive, Rab9 promoter act 3.5µM*, ELG1 genotox 4% and FLuc counter inconclusive.
For Cc1nn(-c2ccccc2)c(/N=C/c2ccc(O)cc2)c1-c1ccccc1 the results were SMN2 splice enh 18µM*, p53 reactivator inconclusive, NPC1 prom act inconclusive, Rab9 promoter act inconclusive, ELG1 genotox 14% and FLuc counter -5%.
`CCC(Oc1ccccc1)C(=O)N(CC)CC(=O)NCc1ccc(F)cc1` (centres undefined) gave p53 reactivator -4%, NPC1 prom act 1%, Rab9 promoter act -4%, ELG1 genotox 2% and FLuc counter 7%.
Screening N#CCSc1ccc(-c2nc3ccccc3[nH]2)cn1 returned SMN2 splice enh inconclusive, p53 reactivator 9%, NPC1 prom act inconclusive, Rab9 promoter act inconclusive, ELG1 genotox inconclusive and FLuc counter 12µM*.
`CCOC(=O)C1=C(CN2CCN(c3cc(C)ccc3C)CC2)NC(=O)NC1c1ccc(Cl)cc1` (centres undefined) gave SMN2 splice enh -50% and FLuc counter 2%.

Screening data as filed in PubChem BioAssay.
